Measurements taken from PubChem BioAssay (Tox21).
Records with an inconclusive call do not appear. Calls of active or inactive are those of the source. Calls come from the whole dose curve; as a rule, active = well fitted curve in the direction sought with a large enough effect in the repeat runs; inconclusive = weak or mixed curves; inactive = no such curve, though single readings can be large; an effect the other way counts as inactive or inconclusive.

Assays:
[1] = Human pregnane X receptor (PXR) small molecule agonists, qHTS cell viability counter screen (AID 1346977); note: nearly all actives have a fitted effect of over 50% in size
Method in brief: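 PXR-Luc HepG2, 2,000 cells/well, 5% charcoal-stripped FBS; 5hr settle; cpd 24hr, 37C/5% CO2; CellTiter-Fluor at 23hr, read 1hr later (fluorescence).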

[2] = Caspase-3/7 induction in HepG2 cells by small molecules, qHTS assay (AID 1346978); note: nearly all actives have a fitted effect of over 15% in size
Method in brief: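 Wild-type HepG2 cells (2,000/well) were settled 5 h at 37 C, 5% CO2, then exposed to compounds in DMSO for 17 h. Caspase-3/7 activity was read by luminescence 30 min after adding Caspase-Glo 3/7 reagent at room temperature.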

[3] = Caspase-3/7 induction in CHO-K1 cells by small molecules, qHTS cell viability counter screen (AID 1346979); note: nearly all actives have a fitted effect of over 35% in size
Method in brief: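 Cells (CHO-K1, wild type) are plated at 1,500 per well and incubated 5hr. Test compounds in DMSO are then pinned in, followed by 16hr at 37C and 5% CO2. Viability is read by CellTiter-Fluor fluorescence after 1hr.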

[4] = Caspase-3/7 induction in CHO-K1 cells by small molecules, qHTS assay (AID 1346980); note: nearly all actives have a fitted effect of over 15% in size
Method in brief: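 Wild-type cells were seeded at 1,500 per well and settled 5 hr at 37 C, 5% CO2, then exposed to DMSO-dissolved compounds for 17 hr. Caspase-Glo 3/7 reagent was added, and luminescence was read after 30min at room temperature.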

[5] = Caspase-3/7 induction in HepG2 cells by small molecules, qHTS cell viability counter screen (AID 1346981); note: nearly all actives have a fitted effect of over 30% in size
Method in brief: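 Steps: seed 2,000 HepG2 cells per well; incubate 5 hr at 37 C; pin-add compounds in DMSO; incubate 16 hr; add CellTiter-Fluor; after 1 hr at 37 C and 5% CO2, read fluorescence.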

[6] = molecular target: Nuclear receptor subfamily 1 group I member 2 (Homo sapiens) (UniProt O75469); assay: Human pregnane X receptor (PXR) small molecule agonists, qHTS assay (AID 1346982); note: nearly all actives have a fitted effect of over 35% in size
Method in brief: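 Agonist mode qHTS: PXR-Luc HepG2 cells plated 5 hr before DMSO-dissolved compounds were pinned in, cultured 24 hr at 37 C, 5% CO2; ONE-Glo luminescence readout.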

[7] = molecular target: Nuclear receptor subfamily 1 group I member 2 (Rattus norvegicus) (UniProt Q9R1A7); assay: Rat pregnane X receptor (rPXR) activation by small molecules, qHTS assay (AID 1346983); details: rPXR luciferase reporter cells, One-Glo luminescence, 24 h; max activation: active compounds read high; note: nearly all actives have a fitted effect of over 20% in size
Method in brief: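 Cell-based rPXR luciferase reporter assay, 2,000 cells per well, rested 5hr at 37 C before compound addition in DMSO, then 24 hr at 37 C. One-Glo reagent was added and luminescence read after 30 min at room temperature.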

[8] = molecular target: Nuclear receptor subfamily 1 group I member 2 (Homo sapiens) (UniProt O75469); assay: CYP3A4 induction through human pregnane X receptor (PXR) by small molecules, qHTS assay (AID 1346984); note: nearly all actives have a fitted effect of over 40% in size
Method in brief: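 Steps: seed DPX-2 cells, 5 hr at 37C; pin-transfer compounds; 24 hr at 37C; add Luciferin-IPA (3uM final), 3 hr at 37C; add One-Glo, 30 min RT; read luminescence.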

[9] = molecular target: Nuclear receptor subfamily 1 group I member 2 (Homo sapiens) (UniProt O75469); assay: Human pregnane X receptor (PXR) activation by small molecules, qHTS assay (AID 1346985); note: nearly all actives have a fitted effect of over 40% in size
Method in brief: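 DPX-2 cells (HepG2 co-transfected with a PXR response element and a CYP3A4-promoter luciferase construct) were seeded at 2,000 per well, rested 5 hr at 37C, then exposed to DMSO-dissolved compounds for 24 hr. Activation was read as luciferase luminescence.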
% is set by controls: 0 for no effect and ±100 for the full control effect; potency is the fitted concentration of half-maximal effect.

Chain of Nuclear receptor subfamily 1 group I member 2 (Rattus norvegicus) (Q9R1A7 whole entry, looked up): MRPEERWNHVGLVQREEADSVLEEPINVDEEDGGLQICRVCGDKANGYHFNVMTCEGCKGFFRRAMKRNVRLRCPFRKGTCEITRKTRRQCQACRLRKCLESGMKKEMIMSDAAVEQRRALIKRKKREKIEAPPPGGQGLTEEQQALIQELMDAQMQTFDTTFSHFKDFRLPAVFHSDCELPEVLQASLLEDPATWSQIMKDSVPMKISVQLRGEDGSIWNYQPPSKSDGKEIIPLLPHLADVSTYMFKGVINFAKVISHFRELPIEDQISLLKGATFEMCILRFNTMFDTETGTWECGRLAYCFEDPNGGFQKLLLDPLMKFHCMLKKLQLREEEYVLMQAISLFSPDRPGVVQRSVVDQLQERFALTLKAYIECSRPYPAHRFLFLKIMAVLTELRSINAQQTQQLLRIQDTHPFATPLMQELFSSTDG
Chain of Nuclear receptor subfamily 1 group I member 2 (Homo sapiens) (O75469 whole entry, looked up): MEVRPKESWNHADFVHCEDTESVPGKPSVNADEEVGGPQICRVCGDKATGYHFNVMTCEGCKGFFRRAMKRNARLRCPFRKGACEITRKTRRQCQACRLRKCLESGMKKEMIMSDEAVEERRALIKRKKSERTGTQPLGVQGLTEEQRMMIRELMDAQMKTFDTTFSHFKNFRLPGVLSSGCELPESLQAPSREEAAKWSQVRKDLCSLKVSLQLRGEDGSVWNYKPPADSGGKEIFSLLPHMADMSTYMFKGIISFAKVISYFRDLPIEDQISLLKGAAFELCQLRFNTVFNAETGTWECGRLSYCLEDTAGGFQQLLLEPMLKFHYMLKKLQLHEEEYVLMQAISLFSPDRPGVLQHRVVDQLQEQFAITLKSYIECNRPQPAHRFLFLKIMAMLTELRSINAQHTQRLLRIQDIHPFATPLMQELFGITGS

c1ccc(C[n+]2cccc3ccccc32)cc1
inactive: Potency [1] | Potency [2] | Potency [3] | Potency [4] | Potency [5] | Potency [6]

O=C(O)CCCCCCCCCCCBr
inactive: Potency [1] | Potency [2] | Potency [3] | Potency [4] | Potency [5] | Potency [6]

CCC(OCCCOC)OC(C)=O (configuration not stated)
inactive: Potency [1] | Potency [2] | Potency [3] | Potency [4] | Potency [5] | Potency [6]

O=c1cc(-c2ccccc2)oc2cc(O)cc(O)c12
active: Potency [1] 54.5 µM | Potency [3] 61.1 µM | Potency [5] 54.5 µM | Potency [6] 48.6 µM
inactive: Potency [2] | Potency [4]

O=[N+]([O-])c1cc(C2CCCCC2)c(O)c([N+](=O)[O-])c1
active: Potency [1] 4.31 µM | Potency [3] 7.67 µM | Potency [5] 15.3 µM | Potency [6] 8.61 µM
inactive: Potency [2] | Potency [4]

CCOC(=O)c1ccc(O)c(O)c1
inactive: Potency [1] | Potency [2] | Potency [3] | Potency [4] | Potency [5] | Potency [6]

CCC1CO1 (configuration not stated)
inactive: Potency [1] | Potency [2] | Potency [3] | Potency [4] | Potency [5] | Potency [6]

c1ccc2sc(SN(C3CCCCC3)C3CCCCC3)nc2c1
active: Potency [6] 17 µM
inactive: Potency [1] | Potency [2] | Potency [3] | Potency [4] | Potency [5]

CC(=O)NC1(c2cccc(F)c2)CCN(CC[C@@]2(c3ccc(Cl)c(Cl)c3)CN(c3ccccc3)C(=O)CO2)CC1
active: Potency [1] 34.5 µM | Potency [2] 48.7 µM | Potency [3] 34.5 µM | Potency [4] 48.7 µM | Potency [5] 48.7 µM | Potency [6] 19.4 µM

CC(=O)Nc1ccc(C)cc1C
inactive: Potency [1] | Potency [2] | Potency [3] | Potency [4] | Potency [5] | Potency [6]

Oc1cccc(Nc2ccccc2)c1
inactive: Potency [1] | Potency [2] | Potency [3] | Potency [4] | Potency [5]
active: Potency [6] 63.8 µM

CCOc1ccc(Cc2nccc3cc(OCC)c(OCC)cc23)cc1OCC
active: Potency [1] 26.6 µM | Potency [3] 11.9 µM | Potency [5] 29.8 µM | Potency [6] 3.35 µM
inactive: Potency [2] | Potency [4] | max activation [7] -4.93%

O[C@@H]1CO[C@H]2[C@@H]1OC[C@@H]2O
inactive: Potency [1] | Potency [2] | Potency [3] | Potency [4] | Potency [5] | Potency [6] | max activation [7] -1.59% | Potency [8] | Potency [9]

NCCNCCO
inactive: Potency [1] | Potency [2] | Potency [3] | Potency [4] | Potency [5] | Potency [6]

CCC=CC#N
inactive: Potency [1] | Potency [2] | Potency [3] | Potency [4] | Potency [5]
active: Potency [6] 47.1 µM

CC1=C(Br)C(=O)C(Br)=C/C1=C(/c1ccccc1S(=O)(=O)O)c1cc(Br)c(O)c(Br)c1C
active: Potency [1] 20.8 µM | Potency [3] 18.6 µM | Potency [5] 37 µM
inactive: Potency [2] | Potency [4] | Potency [6]

COC(=O)CCS
inactive: Potency [1] | Potency [2] | Potency [3] | Potency [4] | Potency [5] | Potency [6]

Cc1cscn1
inactive: Potency [1] | Potency [2] | Potency [3] | Potency [4] | Potency [5] | Potency [6]

CCOC(=O)/C=C/C(=O)OCC
inactive: Potency [1] | Potency [2] | Potency [3] | Potency [4] | Potency [5] | Potency [6]

CCCCCCCC/C=C\CCCCCCCCCCCC(=O)O
inactive: Potency [1] | Potency [2] | Potency [3] | Potency [4] | Potency [5] | Potency [6]

Cc1c(C)c2c(c(C)c1OC(=O)CCC(=O)OCCO)CC[C@@](C)(CCC[C@H](C)CCC[C@H](C)CCCC(C)C)O2
inactive: Potency [1] | Potency [2] | Potency [3] | Potency [4] | Potency [5] | Potency [6]

CN(C)CCC=C1c2ccccc2C=Cc2ccccc21
active: Potency [1] 13.3 µM | Potency [8] 31.6 µM
inactive: Potency [2] | Potency [3] | Potency [4] | Potency [5] | Potency [6] | max activation [7] 0.747%

CC1(C)O[C@@H]2C[C@H]3[C@@H]4C[C@H](F)C5=CC(=O)C=C[C@]5(C)[C@H]4[C@@H](O)C[C@]3(C)[C@]2(C(=O)CO)O1
inactive: Potency [1] | Potency [2] | Potency [3] | Potency [4] | Potency [5] | Potency [8] | Potency [9]
active: Potency [7] 8.91 µM

CC(=O)N/N=C/c1ccc([N+](=O)[O-])o1
active: Potency [3] 29.8 µM
inactive: Potency [2] | Potency [4] | Potency [5] | max activation [7] -3.83% | Potency [8] | Potency [9]

O=c1cc(-c2ccccc2)oc2ccc3ccccc3c12
inactive: Potency [1] | Potency [2] | Potency [4]
active: Potency [3] 54.5 µM | Potency [6] 2.43 µM

CC[C@]1(O)C[C@H]2CN(CCc3c([nH]c4ccccc34)[C@@](C(=O)OC)(c3cc4c(cc3OC)N(C=O)[C@H]3[C@@](O)(C(=O)OC)[C@H](OC(C)=O)[C@]5(CC)C=CCN6CC[C@]43[C@@H]65)C2)C1
inactive: Potency [2] | Potency [4]
active: Potency [9] 8.91 µM

O=C(CCCN1CC=C(n2c(=O)[nH]c3ccccc32)CC1)c1ccc(F)cc1
inactive: Potency [2] | Potency [3] | Potency [4] | Potency [5] | max activation [7] 0.857% | Potency [8]
